Measurements as given in ChEMBL document CHEMBL4808148, “HDAC6 screening dataset using tau-based substrate in an enzymatic assay yields selective inhibitors and activators” (2021).
Among all 5,600 compounds or so, about 150 (2.7%) showed an effect of 50% or more. The entries come from a sample that favours strong results as a whole.

Key:
[1] = biological target: T1, Protein deacetylase HDAC6 (Homo sapiens) (UniProt Q9UBN7); conditions: at 10 µM
T1 sequence (whole entry): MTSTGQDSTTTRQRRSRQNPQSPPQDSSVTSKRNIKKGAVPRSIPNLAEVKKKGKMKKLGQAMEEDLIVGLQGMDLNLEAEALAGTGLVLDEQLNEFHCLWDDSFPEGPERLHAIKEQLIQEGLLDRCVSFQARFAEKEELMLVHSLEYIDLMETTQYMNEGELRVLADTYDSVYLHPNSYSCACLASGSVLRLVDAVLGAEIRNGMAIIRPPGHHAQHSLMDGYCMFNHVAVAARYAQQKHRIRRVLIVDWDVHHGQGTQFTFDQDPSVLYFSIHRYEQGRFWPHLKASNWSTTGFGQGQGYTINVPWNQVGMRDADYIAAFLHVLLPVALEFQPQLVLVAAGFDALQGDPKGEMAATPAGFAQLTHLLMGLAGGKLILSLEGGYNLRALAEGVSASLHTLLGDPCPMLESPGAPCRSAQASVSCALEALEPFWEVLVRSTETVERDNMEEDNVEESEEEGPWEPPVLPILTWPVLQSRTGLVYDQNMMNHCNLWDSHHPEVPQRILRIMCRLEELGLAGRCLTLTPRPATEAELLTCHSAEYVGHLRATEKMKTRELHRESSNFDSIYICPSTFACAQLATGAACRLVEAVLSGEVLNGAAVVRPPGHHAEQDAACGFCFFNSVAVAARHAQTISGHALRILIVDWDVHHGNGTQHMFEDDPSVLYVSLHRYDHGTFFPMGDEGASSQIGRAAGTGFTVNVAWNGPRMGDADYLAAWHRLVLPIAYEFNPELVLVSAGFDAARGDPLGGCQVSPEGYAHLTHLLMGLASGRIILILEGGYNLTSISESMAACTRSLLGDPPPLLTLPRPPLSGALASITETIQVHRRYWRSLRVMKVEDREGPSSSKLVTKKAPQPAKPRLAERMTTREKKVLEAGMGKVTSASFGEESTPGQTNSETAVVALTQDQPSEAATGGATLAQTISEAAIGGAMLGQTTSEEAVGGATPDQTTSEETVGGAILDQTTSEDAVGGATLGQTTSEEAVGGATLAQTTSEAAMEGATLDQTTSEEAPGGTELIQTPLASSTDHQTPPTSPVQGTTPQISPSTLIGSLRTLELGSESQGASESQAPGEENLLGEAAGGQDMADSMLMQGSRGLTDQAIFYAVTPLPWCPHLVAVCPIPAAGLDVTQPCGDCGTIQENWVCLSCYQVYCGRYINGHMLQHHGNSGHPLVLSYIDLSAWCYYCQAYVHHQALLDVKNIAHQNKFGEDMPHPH

[2] = biological target: Protein deacetylase HDAC6 (Homo sapiens) (UniProt Q9UBN7); conditions: at 10 µM; remark: listed apart in the source

| Molecule | inhibition [1] | inhibition [2] |
| --- | --- | --- |
| Oc1ccc(-c2nc3cc(O)cc(Br)c3o2)cc1 | 54.3% |  |
| O=C(CNC(=O)c1ccc(Cl)cc1)NO | 1.88% |  |
| O=C(/C=C/c1ccc2ccccc2n1)c1ccncc1 | 77.3% |  |
| Cc1nc2ccc(-n3ncc(C(=O)c4cc5ccccc5[nH]4)c3N)cc2[nH]1 | 95.7% |  |
| Cc1oc2ccccc2c1CNC(=O)NCc1cccs1 | 2.62% |  |
| Nc1ncnc2c1c(-c1cccc(OCc3ccccc3)c1)cn2[C@H]1C[C@H](CN2CCCC2)C1 | 8.87% |  |
| COc1ccc(S(=O)(=O)N2CCCN(S(=O)(=O)c3ccc(OC)c(OC)c3)CC2)cc1OC | -6.17% |  |
| Cc1cn2c(N)c(Cl)cc(C(=O)NCC3CCN(CC(C)C)CC3)c2n1 | 4.88% |  |
| C[C@H]1N=C(N(C)C)N=C(N)N1 | -1.55% |  |
| CN[C@@H]1[C@@H](O[C@H]2O[C@H](CO)[C@@H](N)[C@H](O)[C@H]2O)O[C@H]2C[C@@H](N)[C@H](O[C@H]3[C@H](O)[C@@H](O)[C@H](N)C[C@@H]3N)O[C@@H]2[C@@H]1O | 10.2% |  |
| GADOBUTROL, CHEMBL2218860 |  | 27.5% |
| CC[C@H](NC(=O)c1c(O)c(-c2ccccc2)nc2ccccc12)c1ccccc1 | 2.06% |  |
| N=C(N)Nc1ccc(C(=O)Oc2ccc3cc(C(=N)N)ccc3c2)cc1 | 98.3% |  |
| COc1cccc(-n2nc(C(=O)O)cc2-c2ccc(C3CCCCC3)c(Cl)c2)c1 | 1.57% |  |
| O=C1c2cccc(O)c2C(=O)c2c(O)cc(CO)cc21 | 5.42% |  |
| O=C(Nc1ccc(S(=O)(=O)Nc2ccccc2Cl)c(Cl)c1)c1ccccn1 | 13.9% |  |
| O=c1c2c[nH]c3ccccc3c-2nn1-c1ccc(Cl)cc1 | 37.8% |  |
| c1cc(-c2cnn3cc(-c4ccc(N5CCNCC5)cc4)cnc23)c2cccnc2c1 | -3.93% |  |
| COc1cc(N2CCOCC2)ccc1Nc1ncc(Cl)c(Nc2ccccc2NS(C)(=O)=O)n1 | -0.93% |  |
| CCC(=O)NO | 44.5% |  |
| O=C1NN(C(=O)Nc2ccc(Br)cc2)[C@@H](c2ccccc2)[C@@H]1c1ccccc1 | 13.1% |  |

| Molecule | inhibition [1] | inhibition [2] |
| --- | --- | --- |
| COc1cc(-c2ccc(/N=N/c3ccc4c(S(=O)(=O)O)cc(S(=O)(=O)O)c(N)c4c3O)c(OC)c2)ccc1/N=N/c1ccc2c(S(=O)(=O)O)cc(S(=O)(=O)O)c(N)c2c1O | 50.8% |  |
| O=C(N[C@H]1CCN(C(=O)c2cc(C(F)(F)F)cc(C(F)(F)F)c2)[C@H](Cc2ccc(Cl)cc2)C1)c1ccnc2ccccc12 | -1.37% |  |
| C=C1C(=O)O[C@@H]2[C@H]3C(C)=CC[C@@]34O[C@@]4(C)CC[C@@H]12 | 4.41% |  |
| OCCCCO | -0.89% |  |
| C=C1/C(=C\C=C2/CCC[C@]3(C)[C@@H]([C@H](C)CCCC(O)(C(F)(F)F)C(F)(F)F)CC[C@@H]23)C[C@@H](O)C[C@@H]1O | 4.32% |  |
| CNC(=O)c1ccccc1Nc1nc(Nc2ccc3c(c2OC)CCC[C@H](N2CCN(CCO)CC2)C3)ncc1Cl | 83% |  |
| COc1ccc([C@]2(O)CC[C@H](N3CC[C@@H](NC(=O)CNC(=O)c4cccc(C(F)(F)F)c4)C3)CC2)cn1 | 0.65% |  |
| O=C(Nc1ccc(Br)cc1)c1cc(Br)cc(Br)c1O | 47.3% |  |
| C[C@H](N/C(=N/C#N)Nc1cccc2ncccc12)c1ccccc1 | -5.84% |  |
| Cc1cc(/C=c2/sc3nc4ccccc4n3c2=O)c(C)n1-c1ccccc1 | -1.28% |  |
| CN1C(=O)C(N2CCCCC2)S/C1=C\C(=O)O (stereo unspecified) | 0.03% |  |
| CO/N=C(/C(=O)N[C@@H]1C(=O)N2C(C(=O)O)=C(Cn3ccc(=N)n3CCO)CS[C@H]12)c1csc(N)n1 | -0.61% |  |
| CC(C)Oc1ccc(-c2nn([C@@H](C)c3oc4ccc(F)cc4c(=O)c3-c3cccc(F)c3)c3ncnc(N)c23)cc1F | 2.17% |  |
| O=c1c(O)c(-c2ccc(O)c(O)c2)oc2cc(O)cc(O)c12 | 49.9% |  |
| Cn1c(COc2ccc(CC3SC(=O)NC3=O)cc2)nc2ccccc2c1=O (stereo unspecified) | 6.76% |  |
| COCc1nnc(N2CC(Oc3ccc(F)cc3Cl)C2)n1-c1ccc(OC)nc1 | -0.3% |  |
| COCCN(C(=O)c1cc(OC)c(OC)c(OC)c1)c1nc(-c2ccccc2)cs1 | -3.54% |  |
| CS(=O)(=O)c1ccc(-c2cnc(N)c(C(=O)Nc3ccccc3)n2)cc1 | 2.63% |  |
| CC(C)(O)CC(=O)O | 1.27% |  |
| O=C(/C=C/c1ccc2ccc(C(F)(F)F)cc2n1)c1ccncc1 | -2.03% |  |
| CCOc1c(N2CCOCC2)cnn(C)c1=O | 2.39% |  |

| Molecule | inhibition [1] | inhibition [2] |
| --- | --- | --- |
| C=CC(C)(O)CC[C@@H]1[C@@]2(C)CCCC(C)(C)C2CC[C@@]1(C)O (stereo partly specified) | -4.8% |  |
| O=C(N[C@H](Cc1ccccc1)C(=O)O)c1sc2cc(F)ccc2c1Cl | -0.15% |  |
| CCC(CC)O[C@@H]1C=C(C(=O)O)C[C@H](N)[C@H]1NC(C)=O | 0.57% |  |
| CCO[C@@H](Cc1ccc(OCCn2c(C)ccc2-c2ccc(SC)cc2)cc1)C(=O)O | 46.3% |  |
| O=C(Nc1cccc(Cl)c1)c1ccccn1 | 97.2% |  |
| CN(C)CCCSc1ccccc1NC(=O)/C=C/c1ccccc1 | 92.4% |  |
| CNc1nc(C)nc(N[C@H]2CCC[C@@H](C(=O)NCc3ccc(C#N)cc3C(F)(F)F)C2)n1 | -6.75% |  |
| COCCN1CCC(C(=O)NO)(S(=O)(=O)c2ccc(Oc3ccc(OC(F)(F)F)cc3)cc2)CC1 | 1.97% |  |
| O=C(Nc1ccccc1C(=O)Nc1ccc(CCO)cc1)c1ccc([N+](=O)[O-])cc1 | 19.2% |  |
| CN1CCN(c2ccc3[nH]c(-c4ccc5[nH]c(-c6ccc(O)cc6)nc5c4)nc3c2)CC1 | 5.09% |  |
| NC[C@@H]1O[C@H](O[C@H]2[C@@H](O)[C@H](O[C@@H]3[C@@H](O)[C@H](N)C[C@H](N)[C@H]3O[C@H]3O[C@H](CO)[C@@H](O)[C@H](O)[C@H]3N)O[C@@H]2CO)[C@H](N)[C@@H](O)[C@@H]1O | 80.2% |  |
| Cc1cn2nc([C@@H]3CCCCN3C(=O)c3cc(Cl)ccc3NS(C)(=O)=O)cc2nc1N1CC[C@H](N)C1 | -2.52% |  |
| C[C@H]1NC(=O)NC1=O | 0.16% |  |
| CC(C)CCC[C@@H](C)[C@H]1CC[C@H]2[C@@H]3CCC4=CC(=NO)CC[C@]4(C)[C@H]3CC[C@]12C | 4.46% |  |
| COc1cc(OCc2cccc(-c3ccccc3)c2C)cc(OC)c1CN1CCCC[C@H]1C(=O)O | 51.3% |  |
| COC(=O)C1=C(C)N(C)C(C)=C(C(=O)OC)C1c1ccc(C(F)(F)F)cc1 | 1.92% |  |
| CN(C)c1nc(N)c(C(=O)Nc2cccnc2)nc1Cl | 80.9% |  |
| C=CC(=O)N1CCC[C@@H](n2nc(-c3ccc(Oc4ccccc4)cc3)c3c(N)ncnc32)C1 | 51% |  |
| COCCN1CCN(Cc2ccc(-c3n[nH]c4c3C(=O)c3c(NC(=O)NN5CCOCC5)cccc3-4)cc2)CC1 | -4.17% |  |
